From PubChem BioAssay AID602393 (Broad Institute, 2012)
In all, about 350,000 compounds went through this assay and about 7,000 (2%) were called active. What follows is part of a selection rich in actives, with near analogues and random picks from the rest. Values without a mark were called inactive. Rule as the data show it: active = activation above about 40%; inconclusive = no clear call, values can overlap the other calls; inactive = below that.

Assay: raisers of Bmi1 knock-in reporter signal – mouse ES cells, Bmi1 luciferase knock-in, single point, esBAF inhibitor project, primary screen (AID 602393);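 also: 0% = median of the plate's neutral control wells and 100% = double that signal; a rise in the Bmi1 reporter signal indicates esBAF inhibition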
Details: 24 h, at 12.5 µM, active compounds read high, 100% = twice the neutral-well signal

SMILES | reporter increase
O=C(CN1CCCCCC1)Nc1ccc(Br)cc1Br | 56.9% (active)
CN(C)c1ccc(CNC23CN4CN(CN(C4)C2)C3)cc1 | 2.1%
COc1ccccc1Nc1ncc(C(C)=O)c(C)n1 | 43.9% (active)
CC=Cc1ccc2n(c1=O)C[C@@H]1[C@@H](CO)[C@H](C(=O)NCc3cccc(OC)c3)N[C@H]21 (mixture of isomers) | 0.983%
CO[C@@H]1CN(C)C(=O)c2ccc(NS(C)(=O)=O)cc2OC[C@@H](C)N(CC2CC2)C[C@@H]1C | 1.93%
CNC[C@H]1Oc2cc(C#CC(C)(C)O)ccc2S(=O)(=O)N([C@@H](C)CO)C[C@@H]1C | -0.555%
CC(C)Nc1nnc(SCC(=O)/C=C2\N(C)c3ccccc3C2(C)C)s1 | -0.0975%
O=C(CCc1ccccc1F)N1CCN(c2ccccc2)CC1 | 1.91%
COc1cc2[nH]c(O)c(C=O)c2cc1OC | 3.41%
Cc1nn(C(C)C(=O)NCCC2=CCCCC2)c(=O)c2nn(-c3ccccc3)c(C)c12 (stereo not given) | 21%
CO[C@H]1CN(C)C(=O)c2cc(NS(=O)(=O)CC(F)(F)F)ccc2OC[C@@H](C)N(C(=O)c2ccc3c(c2)OCO3)C[C@@H]1C | 2.12%
CCCC(=O)Nc1nc2ccc(NC(=O)c3c(F)c(F)c(OC)c(F)c3F)cc2s1 | -33%
C/C(=C\C(=O)c1cccnc1)Nc1ccc(C)c(C)c1 | 64.2% (active)
O=C(Cc1ccccn1)c1ccc(O)cc1O | 7.66%
CC(=O)c1cc(C#N)c(SCC(=O)C(C)(C)C)nc1C | 50.6% (active)
CO[C@H]1CN(C)C(=O)c2cc(NC(=O)c3cc(C)on3)ccc2OC[C@H](C)N(C(C)=O)C[C@H]1C | 0.72%
CCS(=O)(=O)n1nc(-c2ccc(OC)cc2)nc1SC | 55.7% (active)
CC(C)c1cccc(-c2csc(C(O)c3ccccc3)n2)c1 (stereo not given) | 38.6%
O=C(Nc1cccc2ccccc12)NC1CC1 | -6.94%
COCc1nc2ccccc2n1Cc1ccccc1Br | -3.15%
COc1ccccc1CSc1nc2ccccc2[nH]1 | 69.6% (active)
Cc1ccc(NC(=O)C2CC(=O)N(c3ccc4c(c3)OCCO4)C2)cc1S(=O)(=O)N1CCCCCC1 (stereo not given) | 1.1%
C[C@@H]1CCCCO[C@H](CN(C)S(C)(=O)=O)[C@@H](C)CN([C@@H](C)CO)C(=O)c2cc(NC(=O)CCC(F)(F)F)ccc2O1 | -0.325%
CCCOc1cccc(C(=O)Nc2nnn(CCC)n2)c1 | 52.7% (active)
Cc1cc(NC(=O)c2ccc(F)cc2)ccc1NC(=O)c1ccco1 | -3.11%

SMILES | reporter increase
COc1cc(Cl)ccc1OCc1cc(C(=O)N(C)CCc2c(C)n[nH]c2C)no1 | 14.1%
COc1cc(C(O)c2nc(-c3cccc(C(=O)O)c3)cs2)ccc1F (stereo not given) | 4.68%
C[C@@H]1CN([C@H](C)CO)S(=O)(=O)c2ccc(C3=CCCC3)cc2O[C@H]1CN(C)C(=O)CC1CC1 | -4.31%
Oc1ccc(-c2cccc(-c3ccc(O)cc3)c2)cc1 | 57.6% (active)
Nc1ccc(N=Nc2ccccc2Cl)c(N)n1 | 76% (active)
CCN(CC)S(=O)(=O)c1ccc2nc(CSc3nnnn3-c3ccc(O)cc3)[nH]c2c1 | 1.1%
CCCNC(=O)N1C[C@@H](O)COC[C@H]2O[C@H](CC(=O)N3CCC(Cc4ccccc4)CC3)CC[C@@H]21 | 8.61%
C[C@H]1CCCCO[C@H](CN(C)C(=O)Nc2ccccc2)[C@@H](C)CN([C@@H](C)CO)C(=O)c2cc(NC(=O)Nc3ccc4c(c3)OCO4)ccc2O1 | 27%
COc1ccc(S(=O)(=O)Nc2ccc3c(c2)C(=O)N([C@@H](C)CO)C[C@@H](C)[C@H](CN(C)C(=O)Nc2ccc(C(F)(F)F)cc2)OCCCC[C@@H](C)O3)cc1 | 7.49%
COCCN1CCN(C(=O)c2cc(COc3ccc(F)cc3Cl)on2)CC1 | -1.67%
COc1ccc(S(=O)(=O)Nc2ccc3c(c2)C(=O)N([C@@H](C)CO)C[C@H](C)[C@@H](CN(C)C(=O)c2ccccc2)OCCCC[C@H](C)O3)cc1 | -1.88%
O=C(CN1CCN(c2ccc(F)cc2)CC1)Nc1cccc(C(F)(F)F)c1 | -10.4%
COc1ccccc1N1CCN(C(=O)Cn2nnc(-c3cccs3)n2)CC1 | 3.41%
O=C(NCCCN1CCOCC1)c1cc(-c2ccccc2F)no1 | 19.6%
O=S(=O)(c1ccc(SCc2ccccc2)nc1)N1CCCCCC1 | 8.09%
Cc1occc1C(=O)Nc1cccc(Cn2cccn2)c1 | 10.4%
COc1cccc(CNC(=O)[C@@H]2[C@@H](CO)[C@@H]3Cn4c(ccc(-c5cccnc5)c4=O)[C@@H]3N2C)c1 | 0.488%
CCS(=O)(=O)Nc1ccc2c(c1)C(=O)N(C)[C@@H]1CC[C@H](CC(=O)N3CCCCC3)O[C@@H]1CO2 | -2.06%
O=C(CN1CCOCC1)Nc1cccc([N+](=O)[O-])c1 | -2.52%
O=C(C[C@H]1CC[C@H](NC(=O)c2ccncc2)[C@H](CO)O1)Nc1ccccc1 | 6.5%
COC(=O)c1sccc1N/N=C(\C)c1ccc(F)c(Cl)c1 | 11.8%
CCCNC(=O)N1[C@H](C#N)[C@@H](c2ccccc2)[C@H]1CO | -3.13%
CC(C)(C)NC(=O)Cn1nnc(-c2ccccc2Cl)n1 | 56.6% (active)
Cc1ccc(NC(=O)c2ccn(C(=O)Nc3ccccc3)n2)c(C)c1 | 33.7%
CCc1cccc(NC(=O)COC(=O)c2cc(=O)c3ccccc3o2)c1 | 8.66%
